The subject of test [1] is Zika virus NS2B-NS3 protease (unlinked complex). As to the kind of experiment: Primary screen GU Rhodamine qHTS for Zika virus inhibitors: Unlinked NS2B-NS3 protease assay (AID 1347159). Also: nearly all actives have a fitted effect of over 60% in size. The method in brief:
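Noncovalent NS2B hydrophilic domain–NS3 protease domain complex (25 nM) preincubated 15 min at room temperature with compounds (up to 114 microM) in 10 mM Tris-HCl pH 8.0, 0.01% Tween 20; 1.5 microM Rhodamine110 substrate added, fluorescence change over 15 min fitted to Hill equation.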

Test [2] has as its system Zika virus NS2B-NS3 protease (linked construct). As to the kind of experiment: Primary screen NINDS Rhodamine qHTS for Zika virus inhibitors (AID 1347160). Also: nearly all actives have a fitted effect of over 55% in size. A digest of the protocol:
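Purified linked NS2B-NS3 protease (NS2B hydrophilic domain joined to NS3 protease by flexible linker), 25 nM in 10 mM Tris-HCl pH 8.0, 0.01% Tween 20. Compounds titrated, 15 min preincubation at room temperature; 1.5 microM Rhodamine110 substrate, FITC fluorescence change over 15 min.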
On the technique in general: qHTS replaces the single test concentration by a dilution series.

22 compounds from PubChem BioAssay (NCATS) can be followed below.

Results filed as inconclusive are left out. A call without a number means that no potency is given here. Calls of active or inactive are those of the source. Calls follow the shape of the dose curve; as a rule, active = well fitted inhibition curve with a large enough effect; inconclusive = small, poorly fitted or top-dose-only effect; inactive = no such curve, though single readings can be large or run the other way.
Potency is read from the fitted curve at half-maximal effect.

Turning to `C/C=C1\[C@H](O[C@@H]2O[C@H](CO)[C@@H](O)[C@H](O)[C@H]2O)OC=C(C(=O)O)[C@H]1CC(=O)OCCc1ccc(O)cc1`, the Potency result in test [1] and in test [2] was “inactive” in each case.
Consider `COc1c2cc(c(O)c1OC)CCCCC(O)CCc1ccc(O)c-2c1` (stereo not drawn), for which the Potency result in test [1] and in test [2] was “inactive” throughout.
As to `CS(=O)(=O)c1ccccc1N1CCN(c2nc3c(c(=O)[nH]2)CSCC3)CC1`, the Potency result in test [1] and in test [2] was “inactive” throughout.
On to `CC[C@@H]1C(=O)O[C@]23C=C[C@@H]4C(C(=O)OC)=CO[C@H](O[C@@H]12)[C@@H]43`, for which, in test [2], the Potency entry is “inactive”.
In the case of `COc1ccc(C(=O)CC(=O)O)c2c1C=CC(C)(C)O2`, the Potency entry in test [1] and in test [2] was “inactive” throughout.
`NC1=NC2(c3cc(NC(=O)c4ccc(F)cn4)ccc3F)COCC2CS1` (stereo not drawn): the Potency result in test [1] and in test [2] was “inactive” throughout.
On to `CC(=O)/C=C/[C@H]1[C@](C)(O)[C@@H](O)[C@H](O)C2C(C)(C)CCC[C@@]21C` (stereo partly drawn), for which the Potency result in test [1] and in test [2] was “inactive” in each case.
`COCC1OC(OC(C)(C)C2CCC3(C)C=C(C4CCC5C4(C)CC(O)C4OC(C(C)(C)O)CCC45C)CCC3O2)C(NC(C)=O)C(O)C1O` (stereo not drawn): the Potency result in test [2] was “inactive”.
As to `CC(C)c1c(NC(=O)Nc2ccc(Cl)cc2)c(=O)n(-c2ccccc2)n1C`, the Potency result in test [1] and in test [2] was “inactive” each time.
As to `Cc1ncc(Cl)cc1NCc1ccc(C(=O)NC(CC2CCCC2)C(=O)NC2CC2)s1` (stereo not drawn), the Potency entry in test [1] and in test [2] was “inactive” each time.
Regarding `CCC(C)/C=C(C)/C=C/C(=O)C1CCC(O)C(C)(O)C1=O` (stereo not drawn), the Potency in test [1] is 17.8 µM (active); in test [2], 25.1 µM (active).
On the same counts, the results for `Cc1ccc(COC(=O)N2CC[C@@H](CNc3ncccn3)[C@@H](F)C2)cc1` are “inactive” and “inactive”.
`C=C[C@]1(C)C[C@@H](OC(=O)CSC2C[C@H]3CC[C@@H](C2)N3C)[C@]2(C)[C@H](C)CC[C@]3(CCC(=O)[C@H]32)[C@@H](C)[C@@H]1O` (stereo partly drawn): the Potency entry in test [1] and in test [2] was “inactive” in each case.
Consider `O=C(CCCCC1CCCCC1)N1CCC(c2cnc[nH]2)CC1`, for which the Potency result in test [1] and in test [2] was “inactive” in each case.
As for `COc1ccc(CCc2nc3cc(-c4c(C)noc4C)ccc3n2C[C@H](C)N2CCOCC2)cc1Cl`, the Potency entry in test [1] and in test [2] was “inactive” each time.
With `COc1ccccc1N1CCN(CCCCNC(=O)c2ccc(-c3cscn3)cc2)CC1`, the Potency result in test [1] and in test [2] was “inactive” in each case.
In the case of `CC(CNS(=O)(=O)C(C)C)c1ccc(-c2ccc(C#N)cc2)cc1` (stereo not drawn), the Potency entry in test [2] was “inactive”.
`Cc1oc(S(=O)(=O)N2CCCCC2)cc1NC(=O)Nc1ccccc1`: the Potency entry in test [1] and in test [2] was “inactive” in each case.
Turning to `O=C(O)Cn1nnc(-c2ccc(CN(CCCCOc3ccc(CN4CCCC4)cc3)CCc3ccccc3)cc2)n1`, the Potency result in test [2] was “inactive”.
With `Cc1ccc2nc(NC(=O)CSc3nc4c(c(=O)n3-c3ccc(F)cc3)SCC4)sc2c1`, the Potency result in test [2] was “inactive”.
For `O=c1[nH]ccc2nc(-c3ccc(CN4CCC(c5nc(-c6ccccn6)n[nH]5)CC4)cc3)c(-c3ccccc3)cc12`, the Potency result in test [2] was “inactive”.
`O=C(/C=C/c1ccc(O)cc1)OC[C@H]1O[C@H](O[C@@]2(CO)O[C@@H](CO)[C@H](O)[C@H]2O)[C@H](O)[C@@H](O)[C@@H]1O`: the Potency result in test [1] and in test [2] was “inactive” throughout.
